PLK1 PBD block: blocks phosphopeptide binding to human PLK1 polo-box domain. Plk1 PBD binding of FITC phosphopeptide, fluorescence polarization. actives 2.8% (n = 360,000). AID 720504. Potency, µM, without a hit: max response, negative = inhibition, actives largely listed as inhibitors; also: potency is read from the fitted curve at half-maximal effect; series mostly up to about 57 µM; % is scaled to controls: 0 for no effect and ±100 for the full control effect; nearly all actives have a fitted effect of over 65% in size
Target sequence (P53350 whole entry, looked up, the tested form may be a part): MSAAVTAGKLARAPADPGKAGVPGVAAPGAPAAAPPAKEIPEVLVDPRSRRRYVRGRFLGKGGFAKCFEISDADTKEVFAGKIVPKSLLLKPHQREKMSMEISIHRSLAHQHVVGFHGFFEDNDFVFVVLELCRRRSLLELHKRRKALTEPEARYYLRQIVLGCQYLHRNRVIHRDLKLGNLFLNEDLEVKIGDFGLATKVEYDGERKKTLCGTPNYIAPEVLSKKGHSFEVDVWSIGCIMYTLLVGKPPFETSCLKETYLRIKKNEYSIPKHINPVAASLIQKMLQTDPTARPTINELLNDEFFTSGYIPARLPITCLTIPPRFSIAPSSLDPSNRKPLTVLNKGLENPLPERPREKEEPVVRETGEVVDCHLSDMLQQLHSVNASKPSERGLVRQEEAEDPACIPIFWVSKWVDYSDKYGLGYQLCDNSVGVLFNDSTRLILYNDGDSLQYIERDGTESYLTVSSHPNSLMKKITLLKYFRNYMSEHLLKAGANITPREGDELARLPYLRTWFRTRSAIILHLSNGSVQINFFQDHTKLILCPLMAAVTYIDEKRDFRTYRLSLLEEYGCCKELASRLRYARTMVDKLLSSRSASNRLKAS
PI5P4Ka inh: blocks human PI5P4K alpha kinase activity. actives 1.2% (n = 330,000). P48426. max response, %. PI5P4Kalpha enzyme, ADP-Glo luminescence, 60 min; active compounds read low. AID 652105; active = max response of -50% or lower; inconclusive = between -30% and -50%; inactive = -30% or higher; also: value at the top dose of about 77 µM; % is scaled to controls: 0 for no effect and ±100 for the full control effect
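Single end-point luminescence (ADP-Glo) quantified ADP from PI5P4Kalpha turnover; ATP 5 microM final, 1 h at RT, 0.1% CHAPS and 0.28 mM EGTA in HEPES pH 7.4.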
HP1b chromo inh: blocks HP1-beta chromodomain binding to methylated histone tails. actives 0.56% (n = 390,000). Potency, µM (top dose mostly 114 µM), without a hit: at the highest dose activity change, negative = inhibition, actives largely listed as inhibitors. AlphaScreen HP1-beta / biotin-H3K9me3 peptide binding. P83916. AID 540317; also: potency is read from the fitted curve at half-maximal effect; nearly all actives have a fitted effect of over 70% in size
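HP1-beta protein (50 nM final) preincubated 30 min at room temperature with biotinylated H3(1-18)K9me3 peptide (50 nM) in PBS pH 7.4, 0.01% Tween-20, then compound added for 30 min. AlphaScreen streptavidin donor/nickel chelate acceptor beads (10 ug/mL final), 30 min dark, luminescence read.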
G9a block: blocks human histone lysine methyltransferase G9a. Q96KQ7. actives 8.8% (n = 350,000). Potency, µM (titrated, usually from 102 µM), for the others: top-dose activity, negative = inhibition, most hits filed as inhibitors. G9a H3K9 monomethylation, AlphaScreen, 2 h. AID 504332; also: potency is read from the fitted curve at half-maximal effect; % is scaled to controls: 0 for no effect and ±100 for the full control effect; nearly all actives have a fitted effect of over 75% in size
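AlphaScreen read-out: biotin-H3K9 peptide (500 nM) methylation by 20 nM enzyme with 20 uM SAM, 2 h at room temperature after 15 min compound preincubation; anti-monomethyl H3K9 antibody plus donor/acceptor beads, 10 min dark.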
JMJD2A Tudor inh: inhibitors of human JMJD2A Tudor domain; O75164; AlphaScreen JMJD2A-Tudor / H3K4me3 peptide binding; Potency, µM (doses to about 114 µM), inactives show at the highest dose activity change, negative = inhibition, usual class: inhibitors; actives 4.4% (n = 390,000); also: potency is read from the fitted curve at half-maximal effect; % is scaled to controls: 0 for no effect and ±100 for the full control effect; nearly all actives have a fitted effect of over 50% in size
BAZ2B block: blocks human BAZ2B; Q9UIF8; AlphaScreen BAZ2B-H3K14Ac peptide displacement; Potency, µM (doses to about 114 µM), inactives show at the highest dose activity change, negative = inhibition, most hits filed as inhibitors; actives 4.4% (n = 360,000); also: potency is read from the fitted curve at half-maximal effect; % is scaled to controls: 0 for no effect and ±100 for the full control effect; nearly all actives have a fitted effect of over 60% in size
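Inhibition is scored as reduced AlphaScreen emission. The BAZ2B/b-H3(5-23)K14Ac complex (50 nM each) in PBS pH 7.4, 0.01% Tween-20 meets compound (up to 110 uM) for 30 min at RT before bead addition.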
Starred values were filed as active, the others as inactive; ? = inconclusive; . = no result shown; [ ] = remark or other dose. An excerpt weighted towards active compounds, which were near 12% of everything screened. Unless noted, calls follow the shape of the dose curve; as a rule, active = well fitted curve in the direction sought with a large enough effect; inconclusive = small, poorly fitted or top-dose-only effect, or another doubt; inactive = no such curve, though single readings can be large; an effect the other way counts as inactive or inconclusive.

SMILES	PLK1 PBD block	PI5P4Ka inh	HP1b chromo inh	G9a block	JMJD2A Tudor inh	BAZ2B block
COCCn1c(-c2ccc(Br)cc2)nc2oc3cc(OC)ccc3c(=O)c2c1=O	-2%	2	43%	?	-6%	-16%
CC(=Nc1ccc(O)cc1)c1sc2ccccc2c1O	32%	2	0%	10µM*	-10%	-35%
CN(Cc1cnn(-c2ccccc2)c1)C(=O)c1cccc(S(=O)(=O)Nc2ccccc2F)c1	-6%	2	.	.	.	.
CC1(C)OC(=O)C2(Cc3ccc(Cl)cc3N3CCCC32)C(=O)O1 (configuration not stated)	.	.	28%[57 µM]	.	-8%[57.1 µM]	.
O=C(CSc1nnc(CNc2ccc(F)cc2)o1)OC1CCCCC1	21µM*	-9	-15%	.	?	4%
O=C1CC(c2nc3ccccc3[nH]2)CN1c1ccccc1 (configuration not stated)	0%	.	1%	?	-15%	-5%
CC(C)CC(=O)Nc1ccc(S(=O)(=O)N2CCCC2)cc1	-6%	5	27%	18%[59 µM]	-11%	0%
CCOc1ccc2nc(/N=C/c3c(C)[nH]n(-c4ccccc4)c3=O)sc2c1	-13%	-12	?	25µM*	-14%	0%
O=C(CSc1nnc2sc3ccccc3n12)c1ccco1	?	.	25%	10µM*	-19%	-1%
CCOc1ccc(NS(=O)(=O)c2ccc3[nH]cc(C(=O)NCc4ccco4)c(=O)c3c2)cc1	.	.	-4%	?	-26%	.
O=C(Cc1ccc(Cl)c(Cl)c1)Nc1ccc(S(=O)(=O)Nc2ncccn2)cc1	-24%	0	33%	?	20µM*	-12%
Cc1ccc(C=Nc2ccc(N(C)C)cc2)o1	-2%	.	?	1.3µM*	45µM*	.
CCC(O)(c1ccccc1)C(CN1CCOCC1)c1ccccc1 (configuration not stated)	-9%	-7	20%	-2%	-18%	-8%
CC(C)c1ccc(N(CC(=O)NCc2ccco2)C(=O)CCC(=O)Nc2ccccn2)cc1	0%	4	31%	25µM*	-3%	-2%
CCN(CC)S(=O)(=O)c1ccc2nc(NC(=O)c3cccnc3)sc2c1	.	.	8%[57 µM]	11%[59 µM]	-9%	3%
C[C@@H]1CN([C@@H](C)CO)C(=O)CCCn2nncc2CO[C@H]1CN(C)C(=O)c1ccccc1	-21%	1	.	.	.	.
Cc1cccc(NC(=O)Cn2c(=O)n(Cc3ccccc3)c(=O)c3oc4ccccc4c32)c1C	.	.	8%	2%[59 µM]	-23%	-4%
COc1cc(OC)c(C(=O)NCc2nc(-c3ccccc3)no2)cc1OC	.	.	2%	5%[59 µM]	-25%	-5%
COc1cccc(COCC(O)Cn2cnc3cc(C)c(C)cc32)c1 (configuration not stated)	1%	-2	?	6.3µM*	3.5µM*	?
CC(=O)c1cccc(Oc2cc(NN3CCCCC3)c([N+](=O)[O-])cc2[N+](=O)[O-])c1	-3%	4	-12%	50µM*	?	?
CN1CCN(CC(=O)n2c3c(c4ccccc42)CCCC3)CC1	-5%	.	-9%	40µM*	56µM*	?
N/C(=N\O)c1ccc(NC(=O)c2ccc(Br)o2)cc1	15µM*	-26	?	-31%[12.7 µM]	?	3%
O=C(Nc1ccccc1)C1CCOC1=O (configuration not stated)	-1%	3	36%	.	-9%	.
COc1cnc(-c2ccccn2)nc1Sc1cccc(Cl)c1	-3%	.	15%	66%[59 µM]	?	-3%
Cc1cc2c(cc1NC(=O)c1ccc(C(C)(C)C)cc1)n(C)c(=O)c(=O)n2C	.	.	12%	1%[59 µM]	-12%	-2%
CCOc1ccccc1Nc1nc(N)nc(CN(C)C2CCCCC2)n1	-7%	3	37%	-10%[59 µM]	50µM*	18µM*
Cc1ccc(NC(=O)C2CCCN2S(=O)(=O)c2cccc3nsnc23)c(Br)c1 (configuration not stated)	.	.	-5%	?	?	?
N#C/C(=C\c1ccco1)C(=O)Nc1cccc2ncccc12	-2%	0	32%	50µM*	-19%	4%
